Compound activity: PubChem, several laboratories
Hits are enriched below; roughly 3.1% of the tested compounds scored in any of these assays.
BoNT-F LC inh: inhibitors of Botulinum neurotoxin F light chain protease. inhibition, % at 10 µM. Multiplex microsphere protease cleavage assay, flow cytometry. 360,000 tested, 0.22% active; in the data active = inhibition above about 35%, passing the limit was not always enough; also: plate controls were buffer without enzyme for full effect and enzyme alone for no effect
BoNT A protease: BoNT A light chain protease inhibition; multiplex microsphere protease substrate cleavage, flow cytometry; inhibition, % at 10 µM; 360,000 tested, 0.17% active; in the data active = inhibition above about 30%; also: plate controls were buffer without enzyme for full effect and enzyme alone for no effect
Anthrax LF prot: anthrax lethal factor protease inhibition; P15917; multiplex microsphere protease cleavage assay, LF; inhibition, % at 10 µM; 360,000 tested, 0.12% active; in the data active = inhibition above about 30%; also: plate controls were buffer without enzyme for full effect and enzyme alone for no effect
Target sequence (P15917 whole entry, looked up): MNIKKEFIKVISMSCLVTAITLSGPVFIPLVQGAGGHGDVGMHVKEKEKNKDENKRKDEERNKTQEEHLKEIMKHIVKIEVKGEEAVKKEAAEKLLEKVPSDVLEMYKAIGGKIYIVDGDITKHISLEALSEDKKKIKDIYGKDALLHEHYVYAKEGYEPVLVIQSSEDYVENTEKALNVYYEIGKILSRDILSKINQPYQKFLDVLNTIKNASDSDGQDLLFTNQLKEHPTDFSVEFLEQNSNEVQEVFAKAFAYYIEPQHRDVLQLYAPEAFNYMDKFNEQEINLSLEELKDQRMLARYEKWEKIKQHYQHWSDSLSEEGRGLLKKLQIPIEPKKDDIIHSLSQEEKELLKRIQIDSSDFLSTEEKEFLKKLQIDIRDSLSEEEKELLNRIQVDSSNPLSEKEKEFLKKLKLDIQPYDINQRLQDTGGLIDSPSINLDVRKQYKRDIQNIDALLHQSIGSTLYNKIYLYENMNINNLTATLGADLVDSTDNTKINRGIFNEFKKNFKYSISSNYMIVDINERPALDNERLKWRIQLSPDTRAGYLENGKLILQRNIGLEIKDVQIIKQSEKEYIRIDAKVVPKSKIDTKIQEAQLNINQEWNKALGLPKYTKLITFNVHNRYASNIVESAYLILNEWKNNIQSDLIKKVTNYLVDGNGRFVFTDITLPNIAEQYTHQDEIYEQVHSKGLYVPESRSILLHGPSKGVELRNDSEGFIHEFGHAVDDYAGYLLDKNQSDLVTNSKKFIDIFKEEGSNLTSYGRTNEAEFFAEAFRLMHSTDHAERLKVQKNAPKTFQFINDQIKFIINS
Bead autofluor: flagged as autofluorescent in microsphere protease counterscreen; compound autofluorescence counterscreen, microsphere flow cytometry; stronger effect = higher value; AID 624483; 360,000 tested, 3.1% active; fluorescence intensity (concentration not given with the values); in the data active = fluorescence intensity above about 16000
PriA SSB inh: blocks PriA binding to SSB C-terminal tail. AlphaScreen SSBct-PriA binding, biotinylated peptide. inhibition, % at 33 µM. 430,000 tested, 0.6% active. AID 1272365; in the data active = inhibition mostly above about 37%, no sharp cut-off; inactive = mostly below about 20%;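 also: plate controls were negative control peptide for no effect and reference peptide for full effect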
BoNTA LC inh 2: BoNT/A light chain protease inhibition | shares compounds with BoNT A protease | multiplex microsphere protease cleavage assay, flow cytometry | AID 602325 | 150 tested, 10% active | inhibition, % at 10 µM; in the data active = inhibition above about 24%
Anthrax LF CP2: blocks anthrax lethal factor protease; shares compounds with BoNT A protease; AID 602327; multiplex microsphere protease cleavage assay; inhibition, % at 10 µM; 150 tested, 7% active
BoNT-F LC CP2: inhibitors of botulinum neurotoxin F light chain protease. inhibition, % at 10 µM. shares compounds with BoNT A protease. 150 tested, 7% active. AID 602336. multiplex microsphere protease cleavage assay, flow cytometry
Starred values were filed as active, the others as inactive; i = inactive; . = no result given; + = active, no number. Rule as the data show it, unless noted: active = inhibition above about 25%; inactive = the rest.

SMILES	BoNT-F LC inh	BoNT A protease	Anthrax LF prot	Bead autofluor	PriA SSB inh	BoNTA LC inh 2	Anthrax LF CP2	BoNT-F LC CP2
C=CCNCCCCOc1c(Cl)cc(C)cc1Br	.	.	.	.	5	.	.	.
O=C(c1cccc(S(=O)(=O)N2CCOCC2)c1)N1CCN(c2cccc(Cl)c2)CC1	.	.	.	.	13	.	.	.
COc1ccc(NC(=O)Nc2ccc(Cc3ccncc3)cc2)c(OC)c1	1	0	0	2457	11	.	.	.
CCN(CC)c1ccc2cc(S(=O)(=O)c3ccc(Cl)cc3)c(=O)oc2c1	21	68*	42*	3309	-35	26*	25*	15
CCN(CC)c1ccc(C=Nc2cccc(S(=O)(=O)N3CCOCC3)c2)c(O)c1	17	51*	46*	3355	-11	16	14	5
O=C(CCC1CCCC1)N1CCN(S(=O)(=O)c2ccc(Br)cc2)CC1	83*	80*	89*	6066	2	2	0	6
CC1CCN(c2ccc3c(c2)S(=O)(=O)c2cccc(C(=O)NCc4ccc(F)cc4)c2C3=O)CC1	-1	8	3	3007	-5	5	2	-1
COc1ccccc1C(CNC(=O)c1ccc(C)c(S(=O)(=O)N2CCCCC2)c1)N1CCCC1 (stereo not given)	-12	-89	-2	71619*	-6	-7	2	25*
COc1ccc(C(CNC(=O)c2ccc(OC)c(S(=O)(=O)N3CCCC3)c2)N2CCCC2)cc1 (stereo not given)	40*	-12	1	21380*	3	-17	2	24
O=C(c1cnc2ccccc2n1)N1CCC(Oc2cccnn2)CC1	.	.	.	.	-7	.	.	.
O=C1CSC(=N/N=C/c2cccs2)N1Cc1ccc(F)cc1	.	.	.	.	i	.	.	.
COC(=O)CSc1nnc(-c2cccnc2)n1-c1ccc(OC)cc1	.	.	.	.	-4	.	.	.
Cc1nc2ccc(NC(=O)[C@@H](NC(=O)c3c(F)cccc3F)C(C)C)cc2s1	14	18	40*	8879	-3	8	15	30*
Cc1cccc2c1NC1(CCCC1)CC2C (stereo not given)	+	7	-6	4778	-9	3	-2	+
Cc1oc2nc(SCCCC(=O)NCCCO)nc(N)c2c1C	-30	-1	-2	4760	-10	.	.	.
Cc1onc(-c2ccccc2Cl)c1C(=O)NCCn1ncc2c(=O)n(Cc3ccccc3F)cnc21	.	.	.	.	-9	.	.	.
Cc1noc(C)c1C(=O)OCC(=O)c1ccc[nH]1	3	1	-1	3747	7	.	.	.
Cc1ccccc1-n1c(CC2CCN(C(=O)c3cccc(C(F)(F)F)c3)CC2)n[nH]c1=O	.	.	.	.	-8	.	.	.
Cc1ccc2[nH]c3c(c2c1)CC/C(=C/c1ccccc1)C3=O	12	3	-6	8375	-10	.	.	.
CCN(CC)c1ccc2cc(C(=O)c3cccs3)c(=O)oc2c1	32	54*	33*	5733	.	22	21	16
COC(=O)c1ccccc1-c1c2ccc(=N)cc-2oc2cc(N)ccc12	62*	9	61*	34738*	33	15	-9	-35
CCCCNC(=O)c1ccc2nc(N)sc2c1	.	.	.	.	52	.	.	.
Cc1ccc(S(=O)(=O)N2CC(O)C[C@H]2C(=O)OCC(=O)N2CCN(c3ccc(F)cc3)CC2)cc1C (stereo not given in full)	97*	99*	97*	5341	-8	2	0	5
O=C(NCc1cc(C(F)(F)F)ccc1Cl)c1cccc2c1C(=O)c1ccc(N3CCC(Cc4ccccc4)CC3)cc1S2(=O)=O	12	7	18	5976	-6	7	8	16
COc1ccccc1N1CCN(c2ccc3c(c2)S(=O)(=O)c2cccc(C(=O)NCC4CC4)c2C3=O)CC1	-3	0	-6	3266	.	3	3	15
